# Counter-ions that a name gives are not always drawn.
# Test system: Klebsiella aerogenes DSM 30053
# Experiment: growth (OD595) fold change vs plate DMSO controls (fold change (ratio)); higher = more growth
# Conditions: incubation time: 27 h, anaerobic, 37 °C
# Summary of the method: (§1)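 After 27 h at 37 °C under anaerobic conditions, 96-well cultures in mGAM were shaken and read at 595 nm. The readings were blank-subtracted, corrected for compound background using 20 µM compound solutions in water, and converted to OD with a calibration factor of 5. Growth is defined as the fold change over the median of DMSO controls on each plate. Fold changes above 1.5 were set to NA, and each value is the mean of 2 biological replicates.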
row,Structure (SMILES),growth
1,CC(C)Oc1ccc2c(=O)c(-c3ccccc3)coc2c1 [Ipriflavone] (20 µM),0.992
2,CC[C@@H]1C(=O)OC[C@@H]1Cc1cncn1C [Pilocarpine nitrate] (20 µM),0.987
3,COC(=O)[C@@H]1[C@H]2C[C@H]3c4[nH]c5ccccc5c4CCN3C[C@@H]2CC[C@@H]1O [Yohimbine hydrochloride] (20 µM),1.04
4,CC(=O)N1CCN(c2ccc(OCC3COC(Cn4ccnc4)(c4ccc(Cl)cc4Cl)O3)cc2)CC1 (stereo not drawn) [Ketoconazole] (20 µM),1
5,CN1C(C(=O)Nc2ccccn2)=C(O)c2ccccc2S1(=O)=O [Piroxicam] (20 µM),1.02
6,NS(=O)(=O)c1cc2c(cc1Cl)NC(Cc1ccccc1)NS2(=O)=O (stereo not drawn) [Benzylhydrochlorothiazide] (20 µM),0.986
7,Cc1cc2c(cc1S(N)(=O)=O)S(=O)(=O)CCC2 [Meticrane] (20 µM),1.02
8,OC[C@@H](O)[C@@H](O)[C@@H](O)[C@@H](O)CO [Allitol] (50 µM),1.11
9,Cc1c(N(C)C)c(=O)n(-c2ccccc2)n1C [Amidopyrine] (20 µM),0.997

# Test system: Ruminococcus gnavus DSM 108212
# Experiment: as above
# Conditions: incubation time: 27 h, anaerobic, 37 °C
# Summary of the method: as §1
row,Structure (SMILES),growth
1,Oc1c(Cl)cc(Cl)c2cccnc12 [Chloroxine] (20 µM),0.369
2,O=C1NCCN1CCN1CCC(c2cn(-c3ccc(F)cc3)c3ccc(Cl)cc23)CC1 [Sertindole] (20 µM),1.16
3,CCSc1ccc2c(c1)N(CCCN1CCN(C)CC1)c1ccccc1S2 [Thiethylperazine maleate] (20 µM),0.847
4,Cc1ccsc1/C=C/C1=NCCCN1C [Morantel tartrate] (20 µM),1.08
5,COc1cc(C)nc(-n2nc(C)cc2OC)n1 [Epirizole] (20 µM),0.89
6,CCC1(c2ccccc2)NC(=O)N(C)C1=O (stereo not drawn) [Mephenytoin] (20 µM),1.14
7,CCCCCCCC/C=C\CCCCCCCCCCCC(=O)O [Erucic acid] (20 µM),1.06
8,C#CCN(C)CCCOc1ccc(Cl)cc1Cl [Clorgyline hydrochloride] (20 µM),0.97
9,CC1=NN(c2ccccc2)C(=O)C1 [Edaravone] (20 µM),0.963
10,CC(=O)N[C@H]1[C@H]([C@H](O)[C@H](O)CO)OC(C(=O)O)=C[C@@H]1NC(=N)N [Zanamivir] (20 µM),0.992
11,Cc1ccc(S(=O)(=O)NC(=O)NN2CCCCCC2)cc1 [Tolazamide] (20 µM),1.19
12,CN1CCN(C2=Nc3cc(Cl)ccc3Nc3ccccc32)CC1 [Clozapine] (20 µM),0.688
13,CCCNC(C)(C)C(=O)Nc1ccccc1C [Quatacaine] (20 µM),0.952
14,CN(C)c1cc(NC(=O)CNC(C)(C)C)c(O)c2c1C[C@H]1C[C@H]3[C@H](N(C)C)C(=O)C(C(N)=O)=C(O)[C@@]3(O)C(=O)C1=C2O [Tigecycline] (20 µM),1.19
15,CCOC(=O)[N-]c1c[n+](N2CCOCC2)no1 [Molsidomine] (20 µM),0.196
16,CCN(CC)CCOC(=O)C(Cc1cccc2ccccc12)CC1CCCO1 (stereo not drawn) [Nafronyl oxalate] (20 µM),1
17,CCN(CC)CCOC(=O)C1(C2CCCCC2)CCCCC1 [Dicyclomine hydrochloride] (20 µM),0.659
18,CC[C@H]1OC(=O)[C@H](C)[C@@H](O[C@H]2C[C@@](C)(OC)[C@@H](O)[C@H](C)O2)[C@H](C)[C@@H](O[C@@H]2O[C@H](C)C[C@H](N(C)C)[C@H]2O)[C@](C)(O)C[C@@H](C)C(=O)[C@H](C)[C@@H](O)[C@]1(C)O [Erythromycin] (20 µM),0.129
19,NC(=O)NS(=O)(=O)c1ccc(N)cc1 [Sulfacarbamide] (20 µM),0.94
20,O=c1[nH]cc(F)c(=O)[nH]1 [5-fluorouracil] (20 µM),1.21

row,Structure (SMILES),growth
1,NC(=O)N/N=C/c1ccc([N+](=O)[O-])o1 [Nitrofural] (20 µM),0.979
2,COC(=O)C1=C(C)NC(C)=C(C(=O)OC2CCCN(Cc3ccccc3)C2)C1c1cccc([N+](=O)[O-])c1 (stereo not drawn) [Benidipine hydrochloride] (20 µM),0.864
3,CCNC(=O)CCC/C=C\C[C@@H]1[C@@H](/C=C/[C@@H](O)CCc2ccccc2)[C@H](O)C[C@@H]1O [Bimatoprost] (20 µM),1
4,CN(Cc1ccc(C(C)(C)C)cc1)Cc1cccc2ccccc12 [Butenafine hydrochloride] (20 µM),0.838
5,CN1CCC(OC(c2ccccc2)c2ccccc2)CC1 [Diphenylpyraline hydrochloride] (20 µM),1.13
6,c1ccc2cc3c(ccc4ccccc43)cc2c1 [Benz[a]anthracene] (20 µM),0.97
7,CC1=C(C(=O)O)N2C(=O)[C@@H](NC(=O)[C@H](N)c3ccccc3)[C@H]2SC1 [Cephalexin monohydrate] (20 µM),0.987
8,CNc1ncnc2c1ncn2[C@@H]1O[C@H](CO)[C@@H](O)[C@H]1O [N6-methyladenosine] (20 µM),0.955
9,Cn1nnc2c(C(N)=O)ncn2c1=O [Temozolomide] (20 µM),1.23
10,CN[C@@H]1[C@H](O[C@H]2[C@H](O[C@H]3[C@H](O)[C@@H](O)[C@H](N=C(N)N)[C@@H](O)[C@@H]3N=C(N)N)O[C@@H](C)[C@]2(O)C=O)O[C@@H](CO)[C@H](O)[C@H]1O [Streptomycin sulfate] (20 µM),1.15
11,CC(C)Oc1ccc2c(=O)c(-c3ccccc3)coc2c1 [Ipriflavone] (20 µM),1.03
12,CC[C@@H]1C(=O)OC[C@@H]1Cc1cncn1C [Pilocarpine nitrate] (20 µM),0.556
13,COC(=O)[C@@H]1[C@H]2C[C@H]3c4[nH]c5ccccc5c4CCN3C[C@@H]2CC[C@@H]1O [Yohimbine hydrochloride] (20 µM),0.793
14,CC(=O)N1CCN(c2ccc(OCC3COC(Cn4ccnc4)(c4ccc(Cl)cc4Cl)O3)cc2)CC1 (stereo not drawn) [Ketoconazole] (20 µM),0.945
15,CN1C(C(=O)Nc2ccccn2)=C(O)c2ccccc2S1(=O)=O [Piroxicam] (20 µM),1.05
16,NS(=O)(=O)c1cc2c(cc1Cl)NC(Cc1ccccc1)NS2(=O)=O (stereo not drawn) [Benzylhydrochlorothiazide] (20 µM),0.982
17,Cc1cc2c(cc1S(N)(=O)=O)S(=O)(=O)CCC2 [Meticrane] (20 µM),1.24
18,OC[C@@H](O)[C@@H](O)[C@@H](O)[C@@H](O)CO [Allitol] (50 µM),0.986
19,Cc1c(N(C)C)c(=O)n(-c2ccccc2)n1C [Amidopyrine] (20 µM),1.18
